Results on five molecules are retold here after PubChem BioAssay.

Structures are written as SMILES. Calls of active or inactive are those of the source.

Assay [1] has as its system Plasmodium falciparum Sir2 (PF13_0152, Sir2A). Kind of assay: pfSir2 binders on small-molecule microarrays, primary screen, biochemical, small-molecule microarray, 635 nm fluorescence (AID 1098).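 Further: score merges spot fluorescence intensity with its signal-to-noise ratio.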 As to conditions: small-molecule microarray binding, fluorescence 635 nm; higher = more signal.
Assay [2] is described as follows: small-molecule microarray binders of probe aDKK1, primary screen, biochemical, biotinylated probe, 635/667 nm fluorescence (AID 1099).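 Further: score merges 667nm spot fluorescence with signal to noise across triplicate slides.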 As to conditions: higher = more signal.
Assay [3] is described as follows: small-molecule microarray binders of probe aCHRDL2, primary screen, biochemical, biotinylated probe, 635/667 nm fluorescence (AID 1100). Conditions: higher = more signal.
A short description of assay [4]: splicing luciferase reporter signal modulators, primary screen, spliceosome inhibition project, cell-based, HEK293, splice +/- reporter (AID 1101).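 Further: HEK293 cells carrying a splicing-competent luciferase reporter gene; test concentration not given here.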 As to conditions: luminescence, 24 h, higher = more signal, called active from +8 up or from −8 down.
Assay [5] has as its target Fibroblast growth factor 10 (Homo sapiens) (UniProt O15520). As to the kind of experiment: FGF10 binders on small-molecule microarrays, primary screen, biochemical, small-molecule microarray, 635 nm fluorescence (AID 1102). Conditions: FGF10 binding, fluorescence 635 nm, higher = more signal.
Assay [6] relates to glycogen synthase kinase-3 (GSK3A per assay name; protocol says GSK3B). As to the kind of experiment: GSK3 binders on small-molecule microarrays, primary screen, biochemical, small-molecule microarray, 635 nm fluorescence, GSK3A (AID 1103). Further: the record names both GSK3A and GSK3B. Conditions: small-molecule microarray binding, fluorescence 635 nm; higher = more signal.
Assay [7] concerns the target Epidermal growth factor receptor (Homo sapiens) (UniProt P00533). Kind of assay: EGFR binders on small-molecule microarrays, primary screen, biochemical, small-molecule microarray, 635 nm fluorescence (AID 1104).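 Further: score merges 667 nm emission intensity with spot signal to noise over triplicate slides.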 As to conditions: EGFR binding, higher = more signal.
For assay [8], the target named is Follistatin-related protein 3 (Homo sapiens) (UniProt O95633). As to the kind of experiment: FSTL3 binders on small-molecule microarrays, primary screen, biochemical, small-molecule microarray, 635 nm fluorescence (AID 1105).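 Further: score merges emission near 667 nm and signal to noise per printed spot across three slides.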 Conditions: FSTL3 binding, higher = more signal.
Assay [9] concerns the target Dickkopf-related protein 1 (Homo sapiens) (UniProt O94907). Kind of assay: DKK1 binders on small-molecule microarrays, primary screen, biochemical, small-molecule microarray, 635 nm fluorescence scan (AID 1106).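 Further: score merges emission near 667 nm with signal to noise over three replicate slides.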 Conditions: DKK1 binding, higher = more signal.
Assay [10] has as its system Inhibin beta A chain (activin A). Kind of assay: INHBA (activin A) binders on microarrays, primary screen, biochemical, small-molecule microarray, 635 nm fluorescence scan (AID 1107).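 Further: mouse activin A protein probed at 4.33 µg/mL on printed slides; score merges bound-protein fluorescence near 667 nm with spot signal-to-noise.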 Conditions: small-molecule microarray binding, higher = more signal.
Assay [11] has as its system Human papillomavirus type 1a protein E7 (residues 44-93). As to the kind of experiment: HPV1a E7 fragment binders on microarrays, primary screen, biochemical, small-molecule microarray, residues 44-93, 635 nm fluorescence (AID 1108).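 Further: E7 fragment applied at 1 µg/mL in TBST for 1 h at 4 C; score combines spot fluorescence with its signal to noise ratio.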 As to conditions: small-molecule microarray binding, fluorescence 635 nm; higher = more signal.
Assay [12] in a line: modulators of HCV replicon luciferase signal, primary screen, HCV replication inhibitor project, Huh7 cells, luciferase reporter (AID 1109).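 Further: huh7 hepatoma cells harbouring a luciferase neomycin HCV replicon reporter; luciferase luminescence as measure of HCV replicon replication; test concentration not given here.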 Conditions: 48 h, higher = more signal.
The target of assay [13] is Left-right determination factor 2 (Homo sapiens) (UniProt O00292). As to the kind of experiment: LEFTY2 binders on small-molecule microarrays, primary screen, biochemical, small-molecule microarray, 635 nm fluorescence scan (AID 1110). Conditions: LEFTY2 binding, higher = more signal.
In assay [14] the target is Calmodulin-1 (Homo sapiens) (UniProt P0DP23). As to the kind of experiment: CALM1 binders on microarrays, EGTA buffer, profiling panel, biochemical, small-molecule microarray, Cy5-labelled CALM1 (AID 1111).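 Further: labelled calmodulin applied in Tris saline Tween buffer holding calcium plus EGTA and DTT.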 As to conditions: Cy5-CALM1 binding fluorescence, higher = more signal.
For assay [15] the target is unchanged. As to the kind of experiment: calcium-bound CALM1 binders on microarrays, profiling panel, artefact control for SMM control-protein annotation, biochemical, small-molecule microarray, Cy5-labelled CALM1, plus calcium (AID 1112).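 Further: score merges spot fluorescence with signal to noise from triplicate slides.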 As to conditions: Cy5-CALM1 binding fluorescence, higher = more signal.
Assay [16] in a line: small-molecule microarray binders of probe aWnt5a, primary screen, biochemical, biotinylated probe, 635/667 nm fluorescence (AID 1113).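 Further: score merges 667 nm fluorescence intensity with signal-to-noise per printed feature.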 Conditions: higher = more signal.
Assay [17] is described as follows: small-molecule microarray binders of probe aShh, primary screen, biochemical, biotinylated probe, 635/667 nm fluorescence (AID 1114).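 Further: probe is biotin-labelled aShh protein from a stem cell growth factor screen; measures binding of labelled protein to compounds printed on the slide; score merges feature fluorescence at 667 nm with signal-to-noise.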 Conditions: higher = more signal.
Assay [18] can be described thus: small-molecule microarray binders of probe aNog, primary screen, biochemical, biotinylated probe, 635/667 nm fluorescence (AID 1115).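 Further: probe is biotinylated aNog protein used at 0.15 µg/mL for 1 h at 4 C; z-score combines 667 nm fluorescence of each spot with its signal to noise.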 Conditions: higher = more signal.
For assay [19], the target named is Torsin-1A-interacting protein 1 (Homo sapiens) (UniProt Q5JTV8). Kind of assay: LAP1 binders from COS7 cell lysate, primary screen, small-molecule microarray, 635/667 nm fluorescence (AID 1116). Conditions: COS7-hLAP1 lysate binding, 635 nm fluorescence, higher = more signal.
The target in assay [20] is Alpha-bungarotoxin (Bungarus multicinctus) (UniProt P60615). As to the kind of experiment: alpha-bungarotoxin binders on microarray, profiling panel, artefact control for SMM control protein annotation, biochemical, small-molecule microarray, Alexa647 label, 635/667 nm fluorescence (AID 1117). As to conditions: alpha-BTX-A647 binding fluorescence, higher = more signal.
Sequence of Alpha-bungarotoxin (Bungarus multicinctus) (P60615 whole entry, looked up): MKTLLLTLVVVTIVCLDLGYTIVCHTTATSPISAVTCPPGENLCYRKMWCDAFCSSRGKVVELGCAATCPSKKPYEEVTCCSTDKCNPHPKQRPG

Sequence of Epidermal growth factor receptor (Homo sapiens) (P00533 whole entry, looked up): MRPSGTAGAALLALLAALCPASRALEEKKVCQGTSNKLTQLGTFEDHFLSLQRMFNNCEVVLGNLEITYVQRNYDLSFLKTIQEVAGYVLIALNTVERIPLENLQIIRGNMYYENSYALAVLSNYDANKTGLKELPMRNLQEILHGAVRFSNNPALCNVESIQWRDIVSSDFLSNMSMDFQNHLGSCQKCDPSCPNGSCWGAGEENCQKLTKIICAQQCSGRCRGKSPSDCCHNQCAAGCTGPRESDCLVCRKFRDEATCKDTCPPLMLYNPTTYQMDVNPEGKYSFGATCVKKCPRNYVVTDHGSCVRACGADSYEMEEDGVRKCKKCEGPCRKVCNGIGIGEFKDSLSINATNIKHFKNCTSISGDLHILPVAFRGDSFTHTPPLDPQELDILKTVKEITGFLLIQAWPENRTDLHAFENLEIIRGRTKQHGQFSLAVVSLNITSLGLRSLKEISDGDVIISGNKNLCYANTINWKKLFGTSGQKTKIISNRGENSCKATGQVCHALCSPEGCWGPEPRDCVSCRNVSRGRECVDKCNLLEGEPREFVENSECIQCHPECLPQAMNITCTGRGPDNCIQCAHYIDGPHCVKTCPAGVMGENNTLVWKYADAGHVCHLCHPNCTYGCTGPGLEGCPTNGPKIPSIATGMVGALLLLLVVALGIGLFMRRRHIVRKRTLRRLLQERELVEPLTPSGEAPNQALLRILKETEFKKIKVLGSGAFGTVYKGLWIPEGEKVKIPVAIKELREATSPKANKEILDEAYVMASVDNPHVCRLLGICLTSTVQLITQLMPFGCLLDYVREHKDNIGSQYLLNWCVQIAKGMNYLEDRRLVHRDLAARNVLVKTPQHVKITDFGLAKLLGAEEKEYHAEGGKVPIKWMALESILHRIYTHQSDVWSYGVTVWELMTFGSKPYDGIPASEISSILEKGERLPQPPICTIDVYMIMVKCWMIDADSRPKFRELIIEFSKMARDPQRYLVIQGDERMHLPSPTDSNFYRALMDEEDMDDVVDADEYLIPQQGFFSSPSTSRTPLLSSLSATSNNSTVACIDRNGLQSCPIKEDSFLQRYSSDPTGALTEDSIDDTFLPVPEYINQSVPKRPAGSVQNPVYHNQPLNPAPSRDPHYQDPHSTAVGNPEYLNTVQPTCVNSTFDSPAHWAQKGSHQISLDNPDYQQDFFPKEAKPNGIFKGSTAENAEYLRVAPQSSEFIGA
Sequence of Fibroblast growth factor 10 (Homo sapiens) (O15520 whole entry, looked up): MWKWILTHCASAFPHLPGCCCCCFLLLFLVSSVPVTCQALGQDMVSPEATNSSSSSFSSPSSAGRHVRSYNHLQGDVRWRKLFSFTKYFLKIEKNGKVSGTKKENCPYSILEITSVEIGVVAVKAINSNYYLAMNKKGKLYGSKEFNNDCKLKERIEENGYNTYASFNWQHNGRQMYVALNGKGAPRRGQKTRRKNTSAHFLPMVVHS
Sequence of Dickkopf-related protein 1 (Homo sapiens) (O94907 whole entry, looked up): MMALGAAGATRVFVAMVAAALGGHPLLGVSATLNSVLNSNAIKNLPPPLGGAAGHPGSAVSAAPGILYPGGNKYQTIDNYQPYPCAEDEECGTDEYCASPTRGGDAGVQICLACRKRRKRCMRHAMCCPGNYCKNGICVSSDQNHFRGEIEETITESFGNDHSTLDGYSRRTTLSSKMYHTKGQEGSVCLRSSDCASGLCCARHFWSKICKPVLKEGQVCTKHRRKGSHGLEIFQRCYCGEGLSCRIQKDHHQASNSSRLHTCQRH
Sequence of Torsin-1A-interacting protein 1 (Homo sapiens) (Q5JTV8 whole entry, looked up): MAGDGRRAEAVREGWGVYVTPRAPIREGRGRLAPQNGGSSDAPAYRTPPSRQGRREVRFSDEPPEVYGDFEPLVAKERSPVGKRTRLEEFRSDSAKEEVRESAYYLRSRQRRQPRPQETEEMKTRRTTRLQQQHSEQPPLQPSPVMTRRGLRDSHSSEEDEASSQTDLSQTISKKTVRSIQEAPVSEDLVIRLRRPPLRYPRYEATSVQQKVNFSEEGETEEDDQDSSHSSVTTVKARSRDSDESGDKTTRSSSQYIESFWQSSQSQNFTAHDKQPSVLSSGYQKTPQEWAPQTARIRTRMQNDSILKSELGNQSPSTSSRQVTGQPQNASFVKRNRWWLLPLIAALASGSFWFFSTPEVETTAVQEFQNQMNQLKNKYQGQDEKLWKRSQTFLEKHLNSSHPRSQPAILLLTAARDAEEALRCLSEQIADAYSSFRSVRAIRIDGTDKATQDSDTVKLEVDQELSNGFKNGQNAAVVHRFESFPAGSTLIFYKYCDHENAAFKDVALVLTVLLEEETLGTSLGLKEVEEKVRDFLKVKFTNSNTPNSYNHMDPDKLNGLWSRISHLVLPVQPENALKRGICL
Sequence of Follistatin-related protein 3 (Homo sapiens) (O95633 whole entry, looked up): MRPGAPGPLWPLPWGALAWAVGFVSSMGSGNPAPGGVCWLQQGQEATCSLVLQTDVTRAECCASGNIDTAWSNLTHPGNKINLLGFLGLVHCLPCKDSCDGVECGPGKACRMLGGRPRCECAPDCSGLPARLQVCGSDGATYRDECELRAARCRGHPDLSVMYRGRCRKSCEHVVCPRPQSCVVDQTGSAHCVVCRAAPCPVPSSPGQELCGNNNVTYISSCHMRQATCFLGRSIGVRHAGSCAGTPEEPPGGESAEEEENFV
Sequence of Left-right determination factor 2 (Homo sapiens) (O00292 whole entry, looked up): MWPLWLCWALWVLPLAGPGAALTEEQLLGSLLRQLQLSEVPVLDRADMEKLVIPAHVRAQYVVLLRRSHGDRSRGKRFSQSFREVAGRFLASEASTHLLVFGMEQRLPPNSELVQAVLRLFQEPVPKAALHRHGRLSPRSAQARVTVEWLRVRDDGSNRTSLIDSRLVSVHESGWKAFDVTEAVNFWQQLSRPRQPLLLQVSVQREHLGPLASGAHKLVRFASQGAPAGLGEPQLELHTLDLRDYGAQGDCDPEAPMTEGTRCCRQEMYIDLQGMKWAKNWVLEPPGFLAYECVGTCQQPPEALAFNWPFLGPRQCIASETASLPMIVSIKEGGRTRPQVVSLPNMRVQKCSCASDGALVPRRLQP

For `COCCOC(=O)N1C(=O)[C@@]2(c3cc(C#CC4(O)CCCCCC4)ccc31)[C@H](C(N)=O)[C@H]1C(=O)O[C@H](c3ccccc3)[C@H](c3ccccc3)N1[C@@H]2c1ccc(OCCO)cc1`, the composite z-score in assay [1] is 0.804; in assay [2], 0.527; in [3] it was 0.668; in assay [5] it was 0.99; in assay [6] it was 1.28; in assay [7] it was 0.484. The composite z-score in assay [8] worked out at 0.974; in assay [9] it was 0.338; in [10], 0.725; in [11] it was 0.688; in assay [13] it was 0.73; in assay [14], 1.49. Further, the composite z-score in [15] was 0.527; in assay [16] it was -0.0364; in assay [17], 0.407; in assay [18] it was 0.176; in assay [19], 0.883; in assay [20], 1.61. In addition, the z-score in [4] is -0.0691 (inactive); in assay [12] it was -2.61.
Turning to `COC(=O)[C@@]1(Cc2ccc(F)cc2)[C@H]2c3cc(C(=O)N4CCCC4)n(CCSCCO)c3C[C@H]2CN1C(=O)c1ccccc1`, the composite z-score in assay [1] is 1.33; in [2], 1.02; in assay [3] it was 1.22; in assay [5] it was 0.26; in [6], -0.273; in assay [7], -0.707. The composite z-score in assay [8] was -0.803; in [9], -0.957; in [10] it was 1.06; in [11] it was 1.2; in assay [13] it was -0.721; in assay [14], 1.34. Also, the composite z-score in assay [15] was determined as 0.318; in [16] it was 0.0914; in [17], 1.08; in [18], 1.56; in assay [19], 0.403; in assay [20], 0.566. Further, the z-score in assay [4] was -2.25 (inactive); in assay [12] it was -1.24.
For the molecule `COc1ccc(C(=O)Nc2ccc(CN3C(=O)[C@@]4(O[C@@H](CC(=O)N(CCO)Cc5ccccc5)[C@H]([Si](C)(C)c5ccc(OC)cc5)[C@H]4C)c4ccccc43)cc2)cc1`, the composite z-score was 0.901 in assay [1]; -0.0966 in assay [2]; -0.351 in assay [3]; 0.201 in [5]; -0.185 in assay [6]; 0.7 in [7]. Further, the composite z-score in [8] was 0.335; in assay [9], 0.502; in [10], 0.432; in [11], -0.471; in assay [13], 0.444; in assay [14], 0.655. Moreover, the composite z-score was -0.0779 in assay [15]; -0.14 in assay [16]; -0.341 in assay [17]; -0.31 in assay [18]; 0.121 in assay [19]; 0.331 in assay [20]. Also, the z-score in assay [4] was -1.78 (inactive); in assay [12], -3.92.
Turning to `CO[C@H]1O[C@H](CO)[C@@H](OC(=O)Nc2cccc(F)c2)[C@H](OC(=O)c2cc3ccccc3[nH]2)[C@H]1OC(=O)c1cc2ccccc2[nH]1`, the composite z-score was -0.233 in [1]; -0.448 in assay [2]; -0.154 in assay [3]; 0.284 in [5]; -0.199 in assay [6]; -0.213 in [7]. Moreover, the composite z-score in assay [8] is 0.469; in [9], 0.135; in assay [10] it was 0.0912; in assay [11] it was 0.177; in assay [13], 0.0416; in assay [14], 0.681. The composite z-score was 0.0008 in assay [15]; -0.232 in [16]; -0.138 in assay [17]; -0.158 in assay [18]; -0.009 in [19]; 0.698 in assay [20]. In addition, the z-score in assay [4] was -1.57 (inactive); in assay [12], -2.25.
Take `CN(C)CCCCCCNC(=O)[C@@H]1C[C@@H]2C(=O)N[C@@H](CCCC[N+](C)(C)C)C(=O)N2[C@@H]1c1cccc(OCCO)c1`: the composite z-score in assay [1] was 0.512; in [2] it was 0.116; in assay [3], 0.474; in assay [5], -1.11; in assay [6], 0.218; in assay [7] it was -0.962. Also, the composite z-score was -0.714 in assay [8]; -0.377 in assay [9]; -0.246 in [10]; -0.0272 in assay [11]; -1.28 in assay [13]; -0.207 in [14]. In addition, the composite z-score in assay [15] is -0.327; in assay [16], -0.0981; in [17] it was -0.295; in assay [18], -0.444; in assay [19], 2.09; in assay [20] it was 0.217. In addition, the z-score was -1.52 (inactive) in [4] and 3.7 in assay [12].
